# Most compounds without a hit are left out; they make up all but 14% or so of the library.
# HSD17B inhib – HSD17B dehydrogenase inhibition; Potency, µM (top dose mostly 57.1 µM), inactives show top-dose activity change, negative = inhibition, actives largely listed as inhibitors; Q99714; recombinant HSD17B10, NADH fluorescence kinetic; AID 893; actives 7.6% (n = 75,000);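 also: the protocol describes HADH2 (HSD17B10) and not the HSD17B4 of the title; potency is read from the fitted curve at half-maximal effect; % is scaled to controls: 0 for no effect and ±100 for the full control effect; nearly all actives have a fitted effect of over 70% in size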
#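 20 nM HADH2, pH 9.0 Tris/Tween; cpd preinc 15 min RT; start w/ 1 mM NAD+ + 90 uM b-hydroxybutyryl-CoA; kinetic fluor ex360/em450 q30s x 4 min; delta last-first.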
# AID923 – qHTS Assay for Allosteric/Competitive Inhibitors of Caspase-1: Spectroscopic Profiling in AFC Spectral Region; actives 1.1% (n = 75,000); Potency, µM (doses to about 57.5 µM), for inactives: at the highest dose fluorescence increase, actives largely listed as activators; AID 923, 2007; compound fluorescence, AFC spectral region (405/520 nm); also: potency is read from the fitted curve at half-maximal effect; 0% is about no effect
#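 Titrations up to 57 uM read every 20 sec for 3 min (405/520 nm) with 50 nM caspase 1 and 5 uM Ac-WEHD-AFC, pH 7.5 HEPES buffer. Fluorescence-vs-time intercept gave baseline, scaled against on-plate AFC standard.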
# 4MU fluor – 4-MU region autofluorescence; max dye-equivalent concentration, M; compound autofluorescence, 340/450 nm, 4-MU equivalents; active compounds read high; actives 11% (n = 59,000); in the data active = max dye-equivalent concentration above about 10 nM; inconclusive = mostly about 1.1 nM to 9.6 nM
#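 Compounds in 100 mM Tris, pH 8.0, incubated 15 min at room temperature, then fluorescence read at 340 nm excitation/450 nm emission. Signal converted to 4-MU dye-equivalent concentration using an on-plate six-point 4-MU standard curve.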
# CRE Fsk mod – alters forskolin-stimulated CRE reporter signaling in CHO cells. CHO CRE-bla reporter (cAMP response element driving beta-lactamase), forskolin EC10, beta-lactamase ratio. Potency, µM (series often up to 38.2 µM), without a hit: at the highest dose activity change, negative = inhibition, most hits filed as activators. actives 2.5% (n = 71,000); active = well fitted activation curve with a large enough effect in the signal ratio, with a control signal flat, not every such curve was filed as active; inconclusive = small, poorly fitted or top-dose-only effect, or effect the other way, or a change in a side signal; the % refers to the signal ratio; also: potency is read from the fitted curve at half-maximal effect; % of control where 0% means no effect
#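 Reporter-gene assay: CHO cells with beta-lactamase behind cAMP responsive elements, co-treated with compound and EC10 NKH 477 for 3 hours at 37 degrees Celsius. Activity came from the 460/530 nm CCF4 emission ratio.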
# HADH2 inhib – inhibitors of human HADH2 dehydrogenase; Q99714; actives 3.4% (n = 73,000); recombinant HADH2, NADH fluorescence, beta-hydroxybutyryl-CoA; Potency, µM (titrated, usually from 57.1 µM), without a hit: at the top dose activity change, negative = inhibition, hits mostly inhibitors; also: potency is read from the fitted curve at half-maximal effect; % is scaled to controls: 0 for no effect and ±100 for the full control effect; nearly all actives have a fitted effect of over 60% in size
# Target sequence (Q99714 whole entry, looked up, one chain of several): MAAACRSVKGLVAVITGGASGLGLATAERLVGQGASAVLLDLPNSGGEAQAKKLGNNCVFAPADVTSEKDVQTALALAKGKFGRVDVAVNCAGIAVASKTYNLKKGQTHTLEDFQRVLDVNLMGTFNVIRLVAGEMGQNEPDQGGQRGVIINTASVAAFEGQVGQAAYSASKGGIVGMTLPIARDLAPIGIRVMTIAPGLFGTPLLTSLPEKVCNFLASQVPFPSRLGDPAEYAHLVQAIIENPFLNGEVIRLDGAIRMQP
#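 E. coli-expressed His-tagged HADH2 tested at 20 nM in alkaline Tris buffer (pH 9.0); oxidation of 90 uM beta-hydroxybutyryl-CoA with 1 mM NAD+ tracked fluorimetrically for 4 min.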
# A350 autofl – compounds fluorescent in Alexa 350 spectral region. Compound autofluorescence, 340/450 nm, Alexa 350 dye-equivalents; active compounds read high. AID 590. actives 11% (n = 59,000). max dye-equivalent concentration, M; in the data active = max dye-equivalent concentration above about 10 nM; inconclusive = mostly about 1.1 nM to 9.6 nM
# CHO tox 24h – reduces CRE-bla CHO cell viability after 24 hours; 120 tested, under 10 active; activity, negative = viability loss, % at 46.1 µM; AID 905; shares compounds with CRE Fsk mod; CRE-bla CHO viability, ATP luminescence, 24 h
# CHO via 40h – reduces CRE-bla CHO cell viability after 40 hours; shares compounds with CRE Fsk mod; CRE-bla CHO viability, ATP luminescence, 40 h; Potency, µM, for inactives: max response, hits mostly inhibitors; 120 tested, under 10 active; AID 906
# CRE-luc potent – boosts CRE luciferase signal in HEK293 cells; Potency, µM (highest dose often 38.3 µM), for inactives: at the highest dose activity, positive = activation, actives largely listed as activators; shares compounds with CRE Fsk mod; AID 907; actives 80% (n = 120); HEK293 CRE-luc2P, NKH477 EC10 potentiation, luminescence, 4 h
# Numbers without * were called inactive; i = inactive; ? = inconclusive; . = no result given; ! = repeats disagree; [ ] = another dose, or the depositor's remark. Unless noted, calls follow the shape of the dose curve; as a rule, active = well fitted curve in the direction sought with a large enough effect; inconclusive = small, poorly fitted or top-dose-only effect, or another doubt; inactive = no such curve, though single readings can be large; an effect the other way counts as inactive or inconclusive.
SMILES,HSD17B inhib,AID923,4MU fluor,CRE Fsk mod,HADH2 inhib,A350 autofl,others
CC(=O)[O-].CC(=O)[O-].O.O.O.[Pb+2],3.7%,-2.1%,.,-0.1%,-12.9%,.,
C[C@@H]1O[C@@H](O[C@H]2C[C@@H](O)[C@]3(CO)[C@@H]4[C@@H](O)C[C@]5(C)[C@H](C6=CC(=O)OC6)CC[C@@]5(O)[C@H]4CC[C@@]3(O)C2)[C@H](O)[C@H](O)[C@@H]1O,-0.9%,-4.3%,i,0.8%,-1.5%,i,
CC1=NN(c2ccccc2)C(=O)[C@@H]1N=Nc1ccc([As](=O)(O)O)c(O)c1,1.4%[11.4 µM],-0.7%[11.5 µM],i,?,-22.7%[11.4 µM],i,
CN[C@H]1[C@H](C)O[C@@H](O[C@@H]2C/C=C(/C)C/C(C)=C\C=C/CC[C@@H](C)CNC(=O)/C=C\C=C/[C@H]2C)C[C@@H]1O,.,.,i,19.8%[7.6 µM],10.9%[11.4 µM],i,
Clc1nc(Cl)nc(Cl)n1,-14.8%,1.5%,.,-14.9%,7.3%,.,
COc1ccc(Cl)cc1NC(=O)CSc1ncnc2c1oc1ccccc12,0.6%,-1.4%,i,0.1µM*,15.2%,i,CHO tox 24h=-7.7;CHO via 40h=-13.0%;CRE-luc potent=1.26µM*
CC(CCC(=O)O)C1CCC2C3CC[C@H]4CC(O)CC[C@@]4(C)C3CC[C@@]12C (stereo partly drawn),?,2.6%,.,.,.,.,
C=CCN1CC[C@]23c4c5ccc(O)c4O[C@@H]2/C(=N/NC(=O)c2ccccc2)CC[C@@]3(O)[C@H]1C5,-6.7%,-1.0%,i,-7.8%,-15.3%,i,
C[C@@H]1O[C@H](O[C@H]2C[C@@H](O)[C@]3(CO)[C@H]4[C@H](O)C[C@]5(C)[C@@H](C6=CC(=O)OC6)CC[C@@]5(O)[C@H]4CC[C@]3(O)C2)[C@@H](O)[C@H](O)[C@H]1O,.,.,i,?,-10.6%,i,
CCCCCC[C@H]1C(=O)O[C@@H](C)[C@H](NC(=O)c2cccc(NC=O)c2O)C(=O)O[C@@H](C)[C@@H]1OC(=O)CC(C)C,.,.,?,?,3.8%,?,
CCC1=C(C[C@H]2NCCc3cc(OC)c(OC)cc32)C[C@H]2c3ccccc3CCN2C1,5.5%[11.4 µM],0.3%[11.5 µM],?,-9.2%[7.6 µM],16.3%[11.4 µM],?,
CN(C)C=C1C(=O)N(C2CCCCC2)C(=O)N(C2CCCCC2)C1=O,-8.5%,-1.9%,i,-9.6%,?,i,CHO tox 24h=-27.8;CHO via 40h=?;CRE-luc potent=?
C=CC=O,-5.2%,-0.5%,.,-10.9%,5.9%,.,
Cn1c(C(=O)N2CCC3(CC2)OCCO3)cc2c(=O)n(C)c3ccccc3c21,-4.6%,3.1%,i,?,6.2%,i,CHO tox 24h=-7.2;CHO via 40h=-6.6%;CRE-luc potent=14.1µM*
CCCOC(=O)COc1cc(C)cc2oc(=O)c3c(c12)CCC3,31.6µM*,-0.2%,.,?,30.1%[11.4 µM],.,
Cc1cc(OCC(=O)Nc2cc(C)nn2-c2ccccn2)c2c3c(c(=O)oc2c1)CCC3,?,0.1%,?,?,?,?,
CC(=O)OC1=CC2=CC[C@H]3[C@H]4CCC(=O)[C@@]4(C)CC(=O)[C@]3(S)[C@]2(C)CC1,-6.6%[11.4 µM],-0.2%[11.5 µM],i,4.1%[7.6 µM],?,i,
CC(C)C(=O)N1CCN(CCN=Cc2c(O)n(C)c(=O)n(C)c2=O)CC1,.,.,i,.,.,i,CHO tox 24h=-0.4;CHO via 40h=-4.0%;CRE-luc potent=-1.4%
CC(C)(C)n1c(O)c(C=Nc2ccc3c(c2)CCC3)c(=O)[nH]c1=O,0.1%,-0.5%,4.97e-08M*,?,-1.8%,4.74e-08M*,
CC(C)[C@@]1(NC(=O)[C@@H]2C=C3c4cccc5[nH]cc(c45)C[C@@H]3N(C)C2)O[C@]2(O)[C@H]3CCCN3C(=O)[C@H](Cc3ccccc3)N2C1=O,.,.,1.21e-08M*,16.8%,?,?,
COc1cc2c(c(OC)c1OC)-c1ccc(OC)c(=O)cc1[C@@H](NC(C)=O)CC2,2.3%,1.8%,.,1.26µM*,-9.6%,.,CHO tox 24h=-19.5;CHO via 40h=-10.9%;CRE-luc potent=?

# Screens as filed in PubChem BioAssay.
